Records with an inconclusive call do not appear. A call without a number means that no potency is given here. Activity calls are given as the source filed them. Unless noted, calls come from the whole dose curve; as a rule, active = well fitted curve in the direction sought with a large enough effect in the repeat runs; inconclusive = weak or mixed curves; inactive = no such curve, though single readings can be large; an effect the other way counts as inactive or inconclusive.
Experiments:
[1] = A CellTox Green Cytotoxicity Assay to monitor cytotoxicity in HepG2 cells - 32 hour (AID 1224883); note: nearly all actives have a fitted effect of over 50% in size; note: potency is the fitted concentration of half-maximal effect
Summary of the method: (§1)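 Measurements at 0, 8, 16, 24, 32 and 40 h of treatment captured CellTox Green fluorescence in HepG2 cells that had been co-plated with reagent and preincubated 5 h at 37 C/5% CO2.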

[2] = A CellTox Green Cytotoxicity Assay to monitor cytotoxicity in HEK293 cells - 8 hour (AID 1224884); note: nearly all actives have a fitted effect of over 35% in size; note: potency is the fitted concentration of half-maximal effect
Summary of the method: (§2)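 Tox21 screen in HEK293: membrane-impermeant cyanine dye fluoresces on binding dead-cell DNA; compound pinned 5 h post-seeding, plates held at 37 C, signal read repeatedly through 40 h.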

[3] = qHTS RealTime-Glo MT Cell Viability Assay in HepG2 cells - 16 hour (AID 1224885); note: nearly all actives have a fitted effect of over 50% in size; note: potency is the fitted concentration of half-maximal effect
Summary of the method: (§3)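 HepG2 cells (600/well) were dispensed with RealTime-Glo reagents, incubated 5 h at 37 °C, then treated with compounds in DMSO for up to 40 h. Nonlytic NanoLuc luminescence reflecting viable cells was read at each stated time point.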

[4] = qHTS RealTime-Glo MT Cell Viability Assay in HEK293 cells - 24 hour (AID 1224886); note: nearly all actives have a fitted effect of over 50% in size; note: potency is the fitted concentration of half-maximal effect
Summary of the method: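 HEK293 cells seeded with NanoLuc/prosubstrate reagent, rested 5 h at 37 C, then dosed and kept at 37 C up to 40 h. Nonlytic real-time luminescence from viable cells read at 0, 8, 16, 24, 32 and 40 h.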

[5] = qHTS RealTime-Glo MT Cell Viability Assay in HEK293 cells - 8 hour (AID 1224887); note: nearly all actives have a fitted effect of over 50% in size; note: potency is the fitted concentration of half-maximal effect
Summary of the method: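 HEK293 + NanoLuc + prosubstrate, 600 cells/well; 5 h, 37 C/5% CO2; compound 23 nL in DMSO by pintool; 37 C; luminescence read at 0, 8, 16, 24, 32 and 40 h time points.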

[6] = A CellTox Green Cytotoxicity Assay to monitor cytotoxicity in HEK293 cells - 16 hour (AID 1224888); note: nearly all actives have a fitted effect of over 35% in size; note: potency is the fitted concentration of half-maximal effect
Summary of the method: as §2

[7] = qHTS RealTime-Glo MT Cell Viability Assay in HepG2 cells - 0 hour (AID 1224889); note: nearly all actives have a fitted effect of over 50% in size
Summary of the method: as §3

[8] = A CellTox Green Cytotoxicity Assay to monitor cytotoxicity in HepG2 cells - 8 hour (AID 1224890); note: nearly all actives have a fitted effect of over 45% in size; note: potency is the fitted concentration of half-maximal effect
Summary of the method: as §1

[9] = qHTS assay to identify small molecule antagonists of the estrogen receptor alpha (ER-alpha) signaling pathway using the BG1 cell line in the presence of 0.1 nM 17-beta-estradiol - cell viability counter screen (AID 1259241); note: nearly all actives have a fitted effect of over 40% in size; note: potency is the fitted concentration of half-maximal effect
Summary of the method: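 Following 5 days in phenol red-free medium with charcoal-stripped serum, VM7Luc4E2 cells received test compounds alongside 0.1 nM 17beta-estradiol (final) at 37C for 22 hr. Live cells were then quantified via protease-substrate fluorescence.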

[10] = qHTS assay to identify small molecule antagonists of the androgen receptor (AR) signaling pathway using the MDA cell line in the presence of 0.5 nM R1881 - cell viability counter screen (AID 1259242); note: nearly all actives have a fitted effect of over 45% in size
Summary of the method: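 Concentration-response screen of compounds for toxicity in MDA-kb2 reporter cells: 16 hr at 37C with 0.5 nM R1881, endpoint live-cell protease fluorescence measured in the reporter wells.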

[11] = qHTS assay to identify small molecule phospholipidosis (PLD) inducers (AID 1259344; active = well fitted curve in the direction sought with a large enough effect; an effect the other way counts as inactive or inconclusive)
Summary of the method: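 After 4 h attachment on collagen I, HepG2 cells were dosed with compound alongside LipidTOX Red, kept 24 h at 37 C, fixed, and imaged for lamellar phospholipid pits.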

[12] = qHTS assay to identify small molecule HDAC inhibitors (AID 1259364);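 note: wild-type HCT-116 cells with endogenous class I/II HDAC activity; top concentration of the series differs between compounds; nearly all actives have a fitted effect of over 45% in size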
Summary of the method: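 Screening used wild-type human colon HCT-116 cells incubated overnight, dosed with compounds for 2 hours, and assayed with a homogeneous luminogenic HDAC I/II reagent for 30 minutes at room temperature.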

[13] = qHTS assay to identify small molecule HDAC inhibitors - cell viability counter screen (AID 1259365)
Summary of the method: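 HCT-116 wild-type, overnight attachment; 2hr drug exposure, 37C; CellTiter-Glo luminescent ATP readout after 30min RT.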

[14] = qHTS assay to identify small molecule agonists of the sonic hedgehog signaling (Shh) pathway (AID 1259368; calls by dose curve;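 note: NIH/3T3-derived 3T3Gli1-Luc cells carrying a stable Gli1-driven firefly luciferase reporter; series mostly up to about 92 µM; nearly all actives have a fitted effect of over 15% in size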)
Summary of the method: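 Hedgehog pathway agonism scored by increased firefly luciferase luminescence in 3T3Gli1-Luc cells treated 24 hr at 37 C; detection used a 30 min room-temperature reagent incubation.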

[15] = qHTS assay to identify small molecule antagonists of the sonic hedgehog signaling (Shh) pathway (AID 1259369; calls by dose curve; note: nearly all actives have a fitted effect of over 45% in size; note: potency is the fitted concentration of half-maximal effect)
Summary of the method: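 NIH/3T3 stable Gli1-Luc clone, 2,000 cells/well, 4hr settle; cpd + conditioned medium 24hr; Luc reagent 30min RT; luminescence.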

[16] = target: Estrogen receptor beta (Homo sapiens) (UniProt Q92731); test: qHTS assay to identify small molecule agonists of the estrogen receptor beta (ER-beta) signaling pathway (AID 1259377; active = well fitted activation curve with a large enough effect in the signal ratio in the repeat runs, not every such curve was filed as active; the % refers to the signal ratio)
Summary of the method: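 qHTS in ER-beta-UAS-bla HEK293T cells: 6 hr settling, then 16 hr compound at 37C, then LiveBLAzer substrate 2 h at RT before fluorescence reading.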

[17] = qHTS assay to identify small molecule agonists of the sonic hedgehog signaling (Shh) pathway - cell viability counter screen (AID 1259366); note: nearly all actives have a fitted effect of over 50% in size; note: potency is the fitted concentration of half-maximal effect
Summary of the method: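 Compounds in DMSO were pin-transferred onto 3T3 Gli1-Luc cells that had settled 4hr; plates then stood 24hr at 37C and 5% CO2. One hour before the end, CellTiter-Fluor was added and fluorescence recorded.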

[18] = qHTS assay to identify small molecule antagonists of the sonic hedgehog signaling (Shh) pathway - cell viability counter screen (AID 1259367); note: nearly all actives have a fitted effect of over 55% in size; note: potency is the fitted concentration of half-maximal effect
Summary of the method: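 Conditioned medium drove Shh signaling in 3T3 Gli1-Luc cells exposed to compounds at 37C and 5% CO2. Viability was determined from CellTiter-Fluor fluorescence, with reagent incubated 1 hr after 23 hr of treatment.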

[19] = target: Estrogen receptor (Homo sapiens) (UniProt P03372); test: qHTS assay to identify small molecule antagonists of the estrogen receptor alpha (ER-alpha) signaling pathway using the BG1 cell line in the presence of 0.1 nM 17-beta-estradiol (AID 1259244); note: nearly all actives have a fitted effect of over 50% in size; note: potency is the fitted concentration of half-maximal effect
Summary of the method: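 Compounds were tested against 0.1 nM (final) 17beta-estradiol in VM7Luc4E2 cells, which express full-length ER-alpha and an ERE-luciferase reporter; luminescence was recorded following 22 h exposure.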

Sequence of Estrogen receptor beta (Homo sapiens) (Q92731 whole entry, looked up): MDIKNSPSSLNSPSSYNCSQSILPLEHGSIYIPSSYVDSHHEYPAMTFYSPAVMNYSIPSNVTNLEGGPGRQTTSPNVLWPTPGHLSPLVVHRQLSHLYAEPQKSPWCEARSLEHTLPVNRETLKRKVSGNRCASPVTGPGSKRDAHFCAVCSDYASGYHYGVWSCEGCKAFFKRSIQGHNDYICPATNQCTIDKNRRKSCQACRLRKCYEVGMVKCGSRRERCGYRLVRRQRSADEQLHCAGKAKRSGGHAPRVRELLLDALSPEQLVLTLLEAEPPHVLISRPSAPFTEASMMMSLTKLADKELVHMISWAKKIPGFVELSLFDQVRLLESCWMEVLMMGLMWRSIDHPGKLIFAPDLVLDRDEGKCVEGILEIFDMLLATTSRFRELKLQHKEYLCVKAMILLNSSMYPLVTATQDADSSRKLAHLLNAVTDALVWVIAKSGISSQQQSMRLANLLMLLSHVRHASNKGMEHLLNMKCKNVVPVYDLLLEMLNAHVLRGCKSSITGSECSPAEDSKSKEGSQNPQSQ
Sequence of Estrogen receptor (Homo sapiens) (P03372 whole entry, looked up): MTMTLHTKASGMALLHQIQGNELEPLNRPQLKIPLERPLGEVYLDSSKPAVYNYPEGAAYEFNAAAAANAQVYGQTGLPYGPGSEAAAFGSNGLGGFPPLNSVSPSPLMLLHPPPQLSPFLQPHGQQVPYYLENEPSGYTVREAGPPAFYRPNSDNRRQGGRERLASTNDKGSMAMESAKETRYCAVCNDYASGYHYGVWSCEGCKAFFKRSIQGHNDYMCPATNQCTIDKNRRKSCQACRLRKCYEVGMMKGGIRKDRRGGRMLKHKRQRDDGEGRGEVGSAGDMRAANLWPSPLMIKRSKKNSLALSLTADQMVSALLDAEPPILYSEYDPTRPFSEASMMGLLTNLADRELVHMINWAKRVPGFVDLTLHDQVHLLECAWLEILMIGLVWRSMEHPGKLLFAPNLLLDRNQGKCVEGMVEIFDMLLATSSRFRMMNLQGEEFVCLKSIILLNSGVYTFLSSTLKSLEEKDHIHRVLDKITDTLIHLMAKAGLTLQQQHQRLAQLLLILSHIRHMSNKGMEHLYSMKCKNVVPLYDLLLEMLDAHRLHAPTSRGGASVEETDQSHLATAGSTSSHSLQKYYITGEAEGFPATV

Row | SMILES | Potency [1] | Potency [2] | Potency [3] | Potency [4] | Potency [5] | Potency [6] | Potency [7] | Potency [8] | Potency [9] | Potency [10] | Potency [11] | Potency [12] | Potency [13] | Potency [14] | Potency [15] | Potency [16] | Potency [17] | Potency [18] | Potency [19]
1 | O=c1[nH]c2ccccc2n1CCCN1CCC(n2c(=O)[nH]c3cc(Cl)ccc32)CC1 | 21.3 µM (active) | inactive | inactive | 9.52 µM (active) | 9.52 µM (active) | inactive | inactive | inactive | inactive | inactive | inactive | inactive | inactive | inactive | 4.22 µM (active) | inactive |  |  | 
2 | N#CNC#N | inactive | inactive | inactive | inactive | inactive | inactive | inactive | inactive | inactive | inactive |  | inactive | inactive | inactive | inactive | inactive | inactive | inactive | 
3 | Oc1ccccc1Br | inactive | inactive | inactive | inactive | inactive | inactive | inactive | inactive |  | inactive |  | inactive | inactive | inactive | inactive |  | inactive |  | inactive
4 | Fc1ccc(Oc2ccnc3cc(Cl)cc(Cl)c23)cc1 | inactive | inactive | inactive | 11 µM (active) | 7.76 µM (active) | inactive | inactive | inactive | inactive |  |  | inactive | inactive | inactive |  |  | inactive | inactive | inactive
5 | N#Cc1ccc(O)cc1 | inactive | inactive | inactive | inactive | inactive | inactive | inactive | inactive | inactive |  |  | inactive | inactive | inactive | inactive |  | inactive | inactive | inactive
6 | COC12CC[C@@]3(C[C@@H]1C(C)(O)C(C)(C)C)[C@H]1Cc4ccc(O)c5c4[C@@]3(CCN1CC1CC1)[C@H]2O5 (some centres undefined) | 38.6 µM (active) | 24.4 µM (active) | 43.4 µM (active) | 34.4 µM (active) | 38.6 µM (active) | 21.7 µM (active) | inactive | 43.4 µM (active) | 60.7 µM (active) |  | inactive | inactive | inactive |  | 4.82 µM (active) |  | 24.2 µM (active) | 17.1 µM (active) | 24.2 µM (active)
7 | O=[N+]([O-])c1cc(Cl)ccc1Cl | inactive | inactive | inactive | inactive | inactive | inactive | inactive | inactive | inactive |  |  | inactive | inactive | inactive | inactive | inactive | inactive | inactive | inactive
8 | N#CCCO | inactive | inactive | inactive | inactive | inactive | inactive | inactive | inactive |  | inactive |  | inactive | inactive | inactive | inactive | inactive | inactive | inactive | inactive

Reference: PubChem BioAssay (Tox21)
